# Laboratory results: the supplement of paper PMC6555819
# Legend:
# Assay in all cases: PBM binding z-score (relative to random genomic background probes); higher = stronger binding; sequences stand for … in GC…GCGATTGACAGCGTAGAATGAAGG
# [1] = test system: FXR:RXRa (NR concentration 270 nM, RXRa partner concentration 90 nM)
# Procedure, shortened: (§1)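 Ligand-free nuclear receptor dimers were bound for 1 h to custom Agilent 4×180K protein-binding microarrays. Detection used antibodies against each partner (one per run). Binding z-scores rest on regression-normalized fluorescence, with random background probes as the reference.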
# [2] = test system: LXRa:RXRa (NR concentration 270 nM, RXRa partner concentration 90 nM)
# Procedure, shortened: as §1
# [3] = test system: LXRa homodimer (NR concentration 270 nM)
# Procedure, shortened: as §1
# [4] = test system: LXRb:RXRa (NR concentration 270 nM, RXRa partner concentration 90 nM)
# Procedure, shortened: as §1
# [5] = test system: LXRb homodimer (NR concentration 270 nM)
# Procedure, shortened: as §1
# [6] = test system: PPARa:RXRa (NR concentration 270 nM, RXRa partner concentration 90 nM)
# Procedure, shortened: as §1
# [7] = test system: PPARg:RXRa (NR concentration 180 nM, RXRa partner concentration 90 nM)
# Procedure, shortened: as §1
# [8] = test system: PPARg:RXRa 270nM:90nM, anti-RXR (NR concentration 270 nM, RXRa partner concentration 90 nM)
# Procedure, shortened: as §1
# [9] = test system: PPARg:RXRa 30nM:10nM, anti-RXR (NR concentration 30 nM, RXRa partner concentration 10 nM)
# Procedure, shortened: as §1
# [10] = test system: PPARg:RXRa 90nM:30nM, anti-RXR (NR concentration 90 nM, RXRa partner concentration 30 nM)
# Procedure, shortened: as §1
# [11] = test system: PPARg:RXRa DBDmut IVT, anti-RXR (DBD mutation: RXRa K156A/R161A, NR concentration 270 nM, RXRa partner concentration 90 nM)
# Procedure, shortened: as §1
# [12] = test system: PPARg:RXRa IVT, anti-PPARg (NR concentration 270 nM, RXRa partner concentration 90 nM)
# Procedure, shortened: as §1
# [13] = test system: PPARg DBDmut:RXRa IVT, anti-PPARg (DBD mutation: PPARg1 K132A/R137A, NR concentration 270 nM, RXRa partner concentration 90 nM)
# Procedure, shortened: as §1
# [14] = test system: PPARg DBDmut IVT, anti-PPARg (DBD mutation: PPARg1 K132A/R137A, NR concentration 270 nM)
# Procedure, shortened: as §1
# [15] = test system: PPARg homodimer (NR concentration 180 nM)
# Procedure, shortened: as §1
# [16] = test system: PXR:RXRa (NR concentration 270 nM, RXRa partner concentration 90 nM)
# Procedure, shortened: as §1
# [17] = test system: PXR homodimer (NR concentration 270 nM)
# Procedure, shortened: as §1
# [18] = test system: RARa:RXR (NR concentration 270 nM, RXRa partner concentration 90 nM)
# Procedure, shortened: as §1
# [19] = test system: RARa homodimer (NR concentration 270 nM)
# Procedure, shortened: as §1
# [20] = test system: RARb:RXRa (NR concentration 270 nM, RXRa partner concentration 90 nM)
# Procedure, shortened: as §1
Sequence,PBM binding z-score [1],PBM binding z-score [2],PBM binding z-score [3],PBM binding z-score [4],PBM binding z-score [5],PBM binding z-score [6],PBM binding z-score [7],PBM binding z-score [8],PBM binding z-score [9],PBM binding z-score [10],PBM binding z-score [11],PBM binding z-score [12],PBM binding z-score [13],PBM binding z-score [14],PBM binding z-score [15],PBM binding z-score [16],PBM binding z-score [17],PBM binding z-score [18],PBM binding z-score [19],PBM binding z-score [20]
CCTTACGGGTCACGAGCTTATAGCACGACGAGCG,6.56,4.18,-0.258,3.49,-0.00639,5.9,6.33,6.04,2.64,4.89,3.78,4.75,2.37,2.07,3.27,3.85,-0.361,5.25,0.902,4.42
ATCTCTAGGTAAAGATAGTTCATTGAATGCAAAT,0.585,5.32,1.71,1.59,0.747,1.36,1.11,0.714,0.293,0.846,1.7,1.76,1.3,1.29,0.829,2.33,1.98,1.25,1.34,1.06
AGAATGAGGTTACCAAAGATCAGGTAAACGCTTG,1.72,5.99,-0.313,3.44,-0.454,3.43,2.76,2.77,1.12,1.9,3.32,3.43,0.874,0.666,0.758,1.64,-0.0452,2.29,0.183,2.09
ATATGTAGGTTACATCCGGGTCCTTCAGGCTATG,0.21,1.72,0.152,0.684,0.758,3.17,5.07,4.1,2,3.63,7.33,7.38,2.34,1.87,0.864,0.482,0.298,0.744,0.322,0.999
TCTAGCGGGCCAGAGGGTCACTCAAGAGGTACGG,0.839,0.883,-0.748,1.08,-1.43,2.37,1.3,2.42,1.68,2.48,0.727,0.801,-0.857,-1.59,-0.0821,1.64,-0.599,2.17,-0.431,2.2
TCATATAGGTAAAGGTGAAATTCGAACGATATGA,0.843,1.08,-0.192,1.14,0.15,3.13,4.11,4.26,4.22,4.3,3.77,3.94,1.35,1.08,0.745,0.895,0.378,1.54,0.597,1.77
